Screening data deposited in PubChem BioAssay by several laboratories.
V-ATPase pH = regulators of yeast V-ATPase proton transport; hit rate 0.37% among 350,000; S. cerevisiae, pHLuorin cytosolic pH fluorescence; response, % at 10 µM; in the data active means response mostly above about 7.3%, no sharp cut-off; inactive means mostly below about 5.4%; further: actives read high
DAGLB inh = blocks human DAGLB lipase activity; HEK293T DAGLB membrane lysate, EnzChek fluorogenic substrate; hit rate 0.059% among 340,000; inhibition, % at 5.17 µM; Q8NCG7; AID 504411; in the data active means inhibition above about 34%
Rtt109 HAT inh = inhibitors of Candida albicans Rtt109/Vps75 histone acetyltransferase; Q5AAJ8; purified Rtt109/Vps75, ThioGlo CoA-SH fluorescence, 4 h; inhibition, % at 34.9 µM; hit rate 0.16% among 330,000; AID 540336;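 active means inhibition of at least 50% in every replicate; inconclusive means best replicate reaches 50% inhibition but some replicates fall short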
beta cell repl = inducers of beta-cell replication in MIN6 cells; MIN6 cells proliferation, ATPlite luminescence, 48 h; cells starved in 0.2% serum; 100% = growth in 10% serum; proliferation, % at 10 µM; hit rate 0.29% among 330,000; AID 2380;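 active means compounds whose signal lies at least 3.5 SD above the mean of all wells on their plate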
HDAC3 inh = blocks human histone deacetylase 3 | O15379 | recombinant HDAC3, fluorogenic peptide/trypsin coupled, fluorescence | inhibition, % at 8.3 µM | hit rate 0.15% among 320,000 | AID 2718; in the data active means inhibition above about 26%, passing the limit was not always enough; inconclusive means no clear call, values can overlap the other calls
Target sequence (O15379 whole entry, looked up): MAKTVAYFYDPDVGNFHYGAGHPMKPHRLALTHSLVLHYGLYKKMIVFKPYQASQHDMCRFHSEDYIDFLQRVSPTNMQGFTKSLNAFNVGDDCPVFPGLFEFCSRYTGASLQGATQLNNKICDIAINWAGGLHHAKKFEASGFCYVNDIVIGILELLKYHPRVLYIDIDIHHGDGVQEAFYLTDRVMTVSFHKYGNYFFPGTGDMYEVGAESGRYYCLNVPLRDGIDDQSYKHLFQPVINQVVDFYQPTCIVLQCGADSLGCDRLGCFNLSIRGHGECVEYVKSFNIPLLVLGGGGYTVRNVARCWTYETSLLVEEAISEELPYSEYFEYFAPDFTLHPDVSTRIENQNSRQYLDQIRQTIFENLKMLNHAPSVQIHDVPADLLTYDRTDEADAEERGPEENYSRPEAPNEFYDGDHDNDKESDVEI
Hits are given with their value; n = inactive; u = inconclusive; x = no result shown. An excerpt weighted towards active compounds, which were near 0.96% of everything screened.

SMILES	V-ATPase pH	DAGLB inh	Rtt109 HAT inh	beta cell repl	HDAC3 inh
O=C1OC(Oc2ccccc2)(c2ccccc2)c2ccccc21 (stereo not given)	n	n	n	n	n
O=C(Nc1ncc(Cc2ccc(Cl)cc2Cl)s1)c1ccc([N+](=O)[O-])cc1	n	n	n	n	n
Cc1ccc(/C=C/C(=O)NCc2ccc(S(N)(=O)=O)cc2)o1	n	n	72	x	x
CCCCn1c(N)c(N(CC(C)C)C(=O)CN2C(=O)c3ccccc3C2=O)c(=O)[nH]c1=O	n	n	n	n	n
O=C(Oc1csc(=S)n1C(=O)c1ccccc1)c1ccccc1	n	n	n	n	37
Cc1cc(C)cc(OCc2nnc(SCC(=O)NC3CC3)n2C)c1	n	n	n	n	n
Cc1cccc(-n2c(O)c(/C=N/NC(=O)c3ccccc3Cl)c3ccccc3c2=O)n1	n	n	64	n	u
O=C(OCc1cc(=O)n2c(n1)sc1ccccc12)c1ccc(O)cc1	n	n	n	n	n
CC1CCCN(S(=O)(=O)c2ccc(NC(=O)C3CC(=O)N(c4ccccc4)C3)cc2)C1 (stereo not given)	14	n	n	n	n
Cc1ccc(/C=C/C(=O)Nc2ccc(S(N)(=O)=O)cc2)o1	n	n	n	n	n
Cc1ccccc1S(=O)(=O)Cc1ccc(C(=O)NCCCN2CCCC2)o1	n	n	n	n	n
CN(C(=O)CCc1nc(-c2ccccc2F)no1)c1ccccc1	n	n	55	n	n
CC(=O)Nc1nc(-c2ccccc2)c(-c2ccccc2)o1	n	n	59	n	n
O=C(CCCN1CCN(c2ccccc2)CC1)c1ccc(F)cc1	n	n	x	x	x
COc1ccc(NC(=O)c2nc[nH]c2C(=O)N(C)Cc2ccccc2)cc1	n	n	n	n	n
CCCCNc1nnc(CCn2nc(C)c(Br)c2C)s1	n	n	n	n	n
Cc1ccc(/C=N/NC(=O)C(O)c2ccccc2)o1 (stereo not given)	n	n	n	n	n
CN(C)S(=O)(=O)c1cccc(NC(=S)NC2CCCCC2)c1	n	n	n	n	n
Cc1ccc(-c2ccc(C)c(N)c2C)c(C)c1N	n	n	n	n	n
C=CCC(NCc1ccco1)c1ccc(OC)c(OC)c1 (stereo not given)	n	n	x	n	n
O=C(CN(c1ccccc1Cl)S(=O)(=O)c1ccccc1)NC1CC2CCC1C2 (stereo not given)	n	n	x	x	x
CCc1nc(SCC(=O)c2ccc3c(c2)OCCO3)c2ccccc2n1	n	n	n	n	34
Cc1onc(-c2ccccc2)c1C(=O)N(Cc1ccccc1)C(C)C	n	n	n	n	n
Cc1cc(C)c(C(N)=O)c(Nc2ccc(F)cc2)n1	n	n	n	n	n
NS(=O)(=O)c1ccc(NC(=S)NC(=O)c2ccco2)cc1	n	n	n	n	n
SMILES	V-ATPase pH	DAGLB inh	Rtt109 HAT inh	beta cell repl	HDAC3 inh
CC(C)c1ccc(NC(=O)NC(C)c2ccc3c(c2)OCO3)cc1 (stereo not given)	n	n	58	n	n
Cc1cc(NCCCN(C)C)n2nc(-c3cccs3)cc2n1	n	n	n	n	n
COc1ccc(CN2CCOCCOCCOCC2)cc1	14	n	n	n	n
CCC(=O)Nc1cc(C)c(OC)c(C)c1	n	n	52	n	n
Nc1ccccc1Sc1nc2ccccc2[nH]1	n	n	101	n	n
COc1cc(-c2nnc(SCC(=O)N3c4ccccc4Sc4ccccc43)o2)cc(OC)c1OC	n	n	n	n	n
O=C1C=CC(=O)N1c1ccc2c(c1)Cc1cc(F)ccc1-2	17	n	n	x	x
CCCC(=O)n1nc(-c2ccccc2)nc1SC	n	n	n	n	32
COc1ccccc1NC(=O)Nc1nn(C)c2cccc(N(C)C)c12	n	n	n	n	n
CCOc1ccc(NC(=S)N(Cc2ccc(Cl)cc2)Cc2ccco2)cc1	n	n	n	n	n
O=C(CSc1nnc(SCc2cccc3ccccc23)s1)c1ccc2c(c1)OCO2	n	n	n	n	38
CC1Sc2ccccc2N(CC(=O)N(C(C)C)C(C)C)C1=O (stereo not given)	n	n	51	n	n
CCCn1nnnc1SCC(=O)c1ccc2c(c1)OCCO2	n	n	n	n	50
COC(=O)/C=C1\S/C(=N\N=C\CC(=O)OC)NC1=O	n	n	n	n	n
CCC(C(=O)OCC(=O)N1C(C)CCCC1C)c1ccccc1 (stereo not given)	284	n	n	n	n
Cc1cccc(NC(=O)CCN2C(=O)c3ccccc3C2=O)c1	n	n	59	n	n
